Values joined by “and” are separate entries in the source; they are usually repeats but may differ in a detail not shown here. Equal entries are not always repeated. Out of some 16,000 compounds screened, about 5,800 (36%) were called active. Inconclusive results (about 23%) are left out. The call rests on the fitted dose curve; in most records, active means well fitted curve in the direction sought with a large enough effect; inconclusive means small, poorly fitted or top-dose-only effect, or effect the other way; inactive means no such curve, though single readings can be large or run the other way. This is one part of the list.
On the % scale 0 is the no-effect control and ±100 the full control effect.

Chain of Cytochrome P450 2C19 (Homo sapiens) (P33261 whole entry, looked up): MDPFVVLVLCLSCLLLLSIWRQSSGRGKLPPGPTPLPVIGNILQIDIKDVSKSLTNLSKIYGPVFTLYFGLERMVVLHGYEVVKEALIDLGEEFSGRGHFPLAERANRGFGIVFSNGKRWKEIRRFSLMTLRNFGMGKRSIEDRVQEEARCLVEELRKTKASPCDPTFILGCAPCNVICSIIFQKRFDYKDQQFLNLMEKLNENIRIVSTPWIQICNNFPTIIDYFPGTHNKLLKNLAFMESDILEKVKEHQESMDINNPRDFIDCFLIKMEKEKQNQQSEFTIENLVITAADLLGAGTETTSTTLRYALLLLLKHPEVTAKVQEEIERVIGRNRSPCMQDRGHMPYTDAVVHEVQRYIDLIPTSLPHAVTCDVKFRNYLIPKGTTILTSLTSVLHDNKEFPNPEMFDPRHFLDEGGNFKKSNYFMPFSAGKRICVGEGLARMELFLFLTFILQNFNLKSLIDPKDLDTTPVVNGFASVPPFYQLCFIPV

This assay concerns the target Cytochrome P450 2C19 (Homo sapiens) (UniProt P33261). Nature of the assay: Cytochrome panel assay with activity outcomes. As to conditions: recombinant CYP, pro-luciferin dealkylation, luminescence, p450-cyp2c19; series mostly up to 57.1 µM; activity, negative = inhibition: at the top concentration. The procedure:
The P450 gene superfamily is involved in the metabolism and clearance of xenobiotics. This assay used various human CYP P450 isozymes to measure the dealkylation of various pro-luciferin substrates to luciferin. The luciferin is then measured by luminescence after the addition of a luciferase detection reagent. Pro-luciferin substrate concentration in the assay was equal to its KM for its CYP P450 isozyme. Inhibitors and some substrates limit the production of luciferin, and decrease measured luminescence.
NCGC Assay Protocol Summary:
1, Reagent, 2 uL, Isozyme and Pro-Luciferin
2, Library compounds, 23 nl, 40 uM to 0.24 nM dilution series
3, Controls, 23 nl, Isozyme specific inhibitor
4, Reagent, 2 uL, NADPH regeneration solution
5, Incubation time, 60 min, Isozyme specific temperature
6, Reagent, 4ul, Detection reagent
7, Incubation time, 20 min, Isozyme specific temperature
8, Detection, 1 sec, ViewLux luminescent read
The luciferase-based P450-GloTM Screening Systems were obtained from Promega (Madison, WI) for CYP 1A2 (V9770), CYP 2C9 (V9790), CYP2 C19 (V9880), CYP 2D6 (V9890), and CYP 3A4 Luciferin-PPXE (V9910) and were adapted for 1,536-well microplates and an automated protocol. The control compounds furafylline for 1A2 (F124), sulfaphenazole for CYP 2C9 (S0758), ketoconazole for CYP 2C19 (K1003), quinidine for 2D6 (Q3625), and ketoconazole for 3A4 (K1003) were purchased from Sigma Aldrich (St. Louis, MO). Recombinant P450 enzymes were obtained from baculovirus constructs expressed in insect cells (BD/Gentest).
Medium-binding white solid Kalypsys plates used. Mixtures kept on ice. 1A2: 10 nM 1A2, 100 uM Luc-ME, 100 mM KPO4; 2C9: 10 nM 2C9, 100 uM Luc-H, 25 mM KPO4; 2C19: 5 nM 2C19, 10 uM Luc-H EGE, 50 mM KPO4; 2D6: 5 nM 2D6, 30 uM Luc-ME EGE, 100 mM KPO4; 3A4: 10 nM, 25 uM Luc-PPXE. All amounts are reflected in their final concentration, working concentration is 2x.
NADPH regeneration solution: 1.3 mM NADP+, 3.3 mM glucose-6-phosphate, 3.3 mM MgCl2, 0.4 U/mL glucose-6-phosphate dehydrogenase for all isozymes, 200 mM KPO4 for 3A4. Mixture prepared at RT but kept on ice during automated run.
RT incubation in auxilliary plate hotel for 1A2, 2D6, and 3A4; 37C for 2C9 and 2C19.
Keywords: P450, CYP1A2, CYP2C19, CYP2C9, CYP2D6, CYP3A4, Luciferase, MLSMR, MLSCN, NIH Roadmap, qHTS, NCGC
Take `COc1ccc(OC)c(Nc2nc(-c3sc(NC(=O)c4ccccc4)nc3C)cs2)c1`: the AC50 was 6.31 µM (active).
In the case of `C=CCN=C1CC(C)(C)CC(=O)/C1=C(/O)CCC(=O)OC`, the AC50 was 14.1 µM (active).
Take `Cc1cc(=O)c2cc(Cl)ccc2[nH]1`: the “activity, negative = inhibition” value is -7.25% (inactive).
The same measure, in the same setting: as for `O=S(=O)(c1ccc(Br)cc1)N1CCN(S(=O)(=O)c2ccc(Br)cc2)CC1`, the figure is -4.78% [at 11.4 µM] (inactive).
As to `CCc1c(C)nc2ncnn2c1NCCc1ccc(OC)cc1`, the AC50 was 3.55 µM (active).
Same read-out and setting: as for `Cc1ccc(N2C(=O)CC(c3ccsc3)C3=C2CC(C)(C)CC3=O)cc1` (stereo not drawn), the figure is 2.51 µM (active).
For the molecule `O=c1c(-c2cc(F)cc(F)c2)nc2cnc(N3CCOCC3)nc2n1C[C@H]1CCCO1`, the “activity, negative = inhibition” value was 2.14% (inactive).
On to `CN(C)c1ccc(-c2cncnc2-n2ccnc2)cc1`, for which the AC50 was 3.98 µM (active).
Consider `CC(C)c1ccc(CNc2cc(N3CCCC3)ccc2[N+](=O)[O-])cc1`, for which the AC50 is 1.78 µM (active).
As for `COC(=O)C/C=C\[C@@H](C)[C@@H](/C=N\O[C@@H](C)c1cn([C@H](CO)Cc2ccccc2)nn1)OC`, the activity, negative = inhibition was -27.6% [at 11.4 µM] (inactive) and -8.78% [at 11.4 µM] (inactive).
Same read-out and setting: to `C[C@]1(c2ccccc2)OC(C(=O)O)=CC1=O` belongs -35.6% (inactive).
As to `C=CCNc1sc(C(=O)c2ccccc2)c(N)c1C#N`, the AC50 is 6.31 µM (active).
On the same count and under the same terms, to `Cc1sc(NC(=O)C(C)C)c(C(=O)Nc2ccccc2)c1C` belongs 3.55 µM (active); to `CC[N+](C)(CC)CCC[n+]1c(-c2ccccc2)c2cc(N)ccc2c2ccc(N)cc21`, 1.58 µM (active).
With `CN1C(=O)/C(=C\c2ccccc2)Sc2ccc(C(=O)N3CCN(c4ccccn4)CC3)cc21`, the AC50 was 3.98 µM (active).
Take `c1cncc(CNc2ncncc2-c2cccnc2)c1`: the “activity, negative = inhibition” value is -44.3% (inactive).
Regarding `N#Cc1c(N2CCCCC2)nc(N)c2c(N)nc3c(c12)CC(c1ccccc1)O3` (stereo not drawn), the AC50 was 6.31 µM (active).
Take `O=C(NC1CCCCC1)C(c1cccs1)N(Cc1cccs1)C(=O)c1ccco1` (stereo not drawn): the AC50 is 1.58 µM (active).
On to `Cn1ncc([N+](=O)[O-])c1C(=O)N1CCOCC1`, for which the “activity, negative = inhibition” value is -1.66% (inactive).
With `O=C(CN(Cc1ccccc1)S(=O)(=O)c1ccc2c(c1)OCCO2)N/N=C/c1ccc(F)cc1`, the AC50 was 3.98 µM (active).
As to `C[N+]1(CC(=O)OCCCc2ccccc2)CCOCC1`, the “activity, negative = inhibition” value was -21.7% (inactive).
For `COc1cnc(SCc2ccc(Cl)cc2)nc1Cl`, the AC50 is 1.58 µM (active).
As to `CCOC(=O)c1cnc2c(cnn2CC)c1NN=C(C)C`, the “activity, negative = inhibition” value is -4.89% (inactive).
Turning to `CN(C)C(=O)c1ccc(-c2cncnc2NCCc2cnc[nH]2)cc1`, the AC50 was 10 µM (active).
On to `O=Nc1ccc(NOC(=O)c2ccc(Br)cc2)cc1`, for which the “activity, negative = inhibition” value was -12.5% (inactive).
Regarding `O=C(Nc1ccccc1C(=O)NCC1CCCO1)c1ccc(Cl)cc1Cl` (stereo not drawn), the AC50 is 14.1 µM (active).
Regarding `Cc1cc2c(nc1C)CCCCN2C[C@H](C)O/N=C\[C@@H](C)[C@H](OCc1ccccc1)C(C)C`, the activity, negative = inhibition was -20.8% [at 11.4 µM] (inactive).
As to `O=C(N1CCOCC1)N1CCN(c2ccccc2)CC1`, the AC50 is 14.1 µM (active).
In the case of `COc1ccc(NC(=O)C2c3cc(OC)c(OC)cc3C(=O)N(C)C2c2cccnc2)cc1OC` (stereo not drawn), the “activity, negative = inhibition” value is -13.1% (inactive).
For the molecule `Oc1ccc2ccccc2c1C=NCc1c(O)ccc2ccccc12`, the activity, negative = inhibition was -16.5% [at 11.4 µM] (inactive).
Same read-out and setting: as for `CS(=O)(=O)N1CCC2(CC1)CN(Cc1nccs1)C2`, the figure is -13.6% (inactive); as for `OC[C@@H]1O[C@H](O)[C@@H](Cl)[C@H](O)[C@@H]1O`, 27.9% (inactive).
For the molecule `COc1cccc(Nc2ncc3nc(-c4ccccc4)c(=O)n(Cc4cccs4)c3n2)c1`, the “activity, negative = inhibition” value is -21% (inactive).
Regarding `CSc1nsc(SC)c1C(=O)Nc1ccc(C)cc1`, the AC50 is 8.91 µM (active).
The same measure, in the same setting: as for `COc1cccc(-c2cc(C(F)(F)F)nc(N3CCOCC3)n2)c1`, the figure is 25.1 µM (active).
As to `CCCS(=O)(=O)N1CCCC(C(=O)NCCCN2CCN(c3ccc(F)cc3)CC2)C1` (stereo not drawn), the “activity, negative = inhibition” value is -29.7% (inactive).
On to `C=CCC(C)(NCc1ccccc1)c1ccco1` (stereo not drawn), for which the AC50 was 11.2 µM (active).
For the molecule `Cn1c(=O)oc2cc(S(=O)(=O)NCCC(=O)N3CC=C(c4ccccc4)CC3)ccc21`, the AC50 is 6.31 µM (active).
With `O=C(NCCCN1CCOCC1)c1cc2c(s1)CSC2`, the AC50 result is “inactive”.
On to `CC(C)OC(=O)c1cccc(C(=O)Oc2ccc(Br)cc2)n1`, for which the “activity, negative = inhibition” value is -3.45% (inactive).
In the case of `Cc1cccc(CSc2cccc3cccnc23)c1`, the AC50 is 2.24 µM (active).
With `CCc1ccc2c(c1)c(N=NC1=NC(=O)CS1)c(O)n2CC`, the “activity, negative = inhibition” value is -18.3% (inactive).
Still for that read-out and setting: to `CCc1cc2c(nc1CC)CCN(CC/C(C)=N/OCC[C@@H]1C=C[C@H](OC(C)=O)[C@H](COC(C)=O)O1)C2` belongs 7.29% [at 11.4 µM] (inactive).
Take `C=CCNS(=O)(=O)c1cccc2cc(C(=O)O)c(O)cc12`: the “activity, negative = inhibition” value is 16.1% (inactive).
As to `O=C(O)CCCc1ccc2ccccc2c1`, the “activity, negative = inhibition” value is 0.826% [at 11.4 µM] (inactive).
For `Clc1ccc(CSc2ncnc3c2ncn3[C@@H]2CCCCO2)cc1`, the “activity, negative = inhibition” value is -40.6% [at 11.4 µM] (inactive).
As to `COC(=O)[C@@]1(Cc2ccccc2)[C@H]2c3cc(C(=O)N(C)C)n(Cc4ccsc4Br)c3C[C@H]2CN1C(=O)c1ccccc1`, the AC50 was 2 µM (active).
Turning to `CCC(CC)C(=O)Nc1cccc(/C(C)=N\NC(=O)c2ccc(C)s2)c1`, the “activity, negative = inhibition” value was 1.98% (inactive).

A word on the AC50: it is the concentration giving half of the maximal activity seen.

Source of the values: PubChem BioAssay AID1851 (National Center for Advancing Translational Sciences (NCATS), 2009).
